Assay results taken from PubChem BioAssay AID2544 (Sanford-Burnham Center for Chemical Genomics, 2010).
Hit rate of the full screen: of about 330,000 compounds, about 390 (0.12%) were called active.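 How the source made its calls: active means inhibition reaching a set limit with compound at 10 µM in the primary screen (cut at about 35% in these data); inactive means the rest.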 Shown is part of a subset that was picked to be rich in actives.

Target: Intestinal-type alkaline phosphatase (Homo sapiens) (UniProt P09923)
Test: human IAP inhibitors, primary screen, biochemical, luminescence, uHTS (AID 2544);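 further: plate controls were DMSO wells with enzyme for no effect and no-enzyme buffer wells for full effect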
Details: purified IAP, CDP-Star luminescence, 30 min; at 10 µM; active compounds read high

Sequence of Intestinal-type alkaline phosphatase (Homo sapiens) (P09923 whole entry, looked up): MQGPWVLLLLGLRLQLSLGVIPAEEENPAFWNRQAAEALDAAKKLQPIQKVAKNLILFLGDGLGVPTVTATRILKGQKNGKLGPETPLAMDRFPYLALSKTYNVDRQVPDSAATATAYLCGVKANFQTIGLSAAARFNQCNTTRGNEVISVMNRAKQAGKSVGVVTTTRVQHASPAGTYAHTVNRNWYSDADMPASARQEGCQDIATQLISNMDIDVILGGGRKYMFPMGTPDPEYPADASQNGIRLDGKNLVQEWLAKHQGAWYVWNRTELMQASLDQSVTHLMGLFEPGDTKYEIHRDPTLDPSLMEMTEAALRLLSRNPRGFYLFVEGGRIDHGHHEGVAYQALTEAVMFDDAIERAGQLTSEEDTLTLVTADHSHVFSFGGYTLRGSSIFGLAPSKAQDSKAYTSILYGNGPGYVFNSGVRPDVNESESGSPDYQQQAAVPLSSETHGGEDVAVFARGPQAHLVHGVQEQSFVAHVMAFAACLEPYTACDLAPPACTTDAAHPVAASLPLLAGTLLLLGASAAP

inhibition, inactive:
COC(=O)NNC(=O)C1CCC(C)CC1 (configuration not stated) -0.3%
O=C(C[n+]1cc(Br)cc2ccccc21)c1ccc(F)cc1 -5.7%
COCCNC(=O)/C(C#N)=C/c1nc(N(C)C)n(-c2ccc(F)cc2)c1Cl 8.4%
O=C(/C=C/c1cccc(C(F)(F)F)c1)N1CCN(c2ccccn2)CC1 -1.3%
C[N+]1(CCNC(=O)/C=N/O)CCCCC1 -34.9%
CCCCC(=O)Nc1ccccc1N1CCN(c2ccc(F)cc2)CC1 -6.3%
CCOc1ccccc1NC(=S)N1CCN(c2cccc(C)c2C)CC1 -5.2%
Cc1cc(C)c2c(n1)sc1c(=O)n(-c3ccccc3)c(=O)[nH]c12 5.6%
NC(N)=Nc1nc2ccc(Br)cc2c(=O)[nH]1 -7.7%
CN(CC(=O)Nc1cccc(F)c1)C(=O)C1CC(=O)N(CCc2ccccc2)C1 (configuration not stated) 2.5%
CCCc1cc(C(=O)N2CCCC(CO)(CCCc3ccccc3)C2)n(C)n1 (configuration not stated) -5.7%
Cc1ccc(Cl)c(OCC(=O)N2CCc3ccccc3C2)c1 -20.2%
COc1ccc(-c2cn3ccc(C)cc3n2)cc1 -3.2%
COc1ccc(CN2CCC(c3nc4ccc(Cl)cc4[nH]3)CC2)cc1 -27.1%
CCOC(=O)N1CCC(NC(=O)CN2C(=O)COc3ccc(C(C)(C)C)cc32)CC1 -21.5%
COc1ccc(CNC(=O)CSc2n[nH]c(N)n2)cc1OC 5.7%
CC1O[C@@H](OC2C(O)C(C)O[C@H](OC(=O)[C@]34CCC(C)(C)C[C@H]3C3=CCC5[C@@]6(C)CC(O)C(O[C@@H]7OC(CO)C(O)[C@@H](O)[C@@H]7O)[C@@](C)(C(=O)O)C6CC[C@@]5(C)[C@]3(CO)CC4)C2O[C@H]2OC(C)[C@@H](O[C@@H]3OCC(O[C@@H]4OC(CO)C(O)[C@H](O)C4O)[C@@H](O)[C@@H]3O)[C@H](O)C2O)C(O)C(O)C1O (some centres not stated) -8.3%
Cc1cc(C)nc(SCc2nnc(SCC(=O)OC3CCCCC3)o2)n1 -7.3%
O=C(CN(C(=O)c1csnn1)c1ccc(Br)cc1)NC1CCCC1 -3.8%
Cn1cnnc1Sc1ccc(S(C)(=O)=O)cc1[N+](=O)[O-] -11.6%
CCC(C)N(C(=O)COC(=O)C1C(C(=O)OC)=C(C)NC(C)=C1C(=O)OC)C1CCS(=O)(=O)C1 (configuration not stated) -1.2%
Cc1cccc(C(=O)Nc2ccc(C(=O)/C=C/c3cccs3)cc2)c1 -7.8%
C/C(Cc1ccccc1)=N\NC(=O)CNC(=O)c1ccc2c(c1)OCCO2 1.8%
CCOC(=O)N1CCN(S(=O)(=O)c2cc3c(cc2C)NC(=O)CO3)CC1 -3.7%
O=C(Nc1cc(S(=O)(=O)N2CCOCC2)ccc1OCC(F)(F)F)c1ccc(N2CCCC2=O)cc1 2.5%
CCCc1ccc(C(=O)[C@@H]2[C@@H](C(C)=O)N3c4ccc(F)cc4C=C[C@@H]3[C@@]23C(=O)Nc2ccccc23)cc1 0%
COc1ccccc1C(=O)OCC(=O)Nc1cccc(S(=O)(=O)NC2=NCCCCC2)c1 19.2%
CCN(Cc1ccccc1)S(=O)(=O)c1cc(C(=O)O)ccc1OC -17.1%
Cn1c(=O)c2c(nc(N/N=C/c3cccs3)n2Cc2ccc(Br)cc2)n(C)c1=O -142%
Cc1ccc(CN2CCN(Cc3cccc(C)n3)CC2CCO)cc1 (configuration not stated) 4.3%
COc1ccc(CNC(=O)/C(C#N)=C/c2cccc(OC)c2OC)cc1 -1.8%
Cc1cc2ccccn2c1C(=O)c1cccc(F)c1 18.3%
